Source: PubChem BioAssay (National Center for Advancing Translational Sciences (NCATS))
Pf growth 48h: inhibits P. falciparum growth in the first generation, 48 h. P. falciparum luciferase growth in erythrocytes, 48 h. Potency, µM (highest dose often 28.7 µM), actives largely listed as inhibitors. 5.9% of 310,000 active. AID 504832
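A one-generation exposure of luciferase-tagged malaria parasites in RPMI 1640/Albumax erythrocyte culture, 37 C and 5% CO2. Inhibition is inferred from decreased luminescence after adding detection reagent.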
NS1 function inh: blocks influenza NS1 protein function | Potency, µM (doses to about 46.1 µM) | 0.4% of 270,000 active | AID 2326; calls by dose curve; further: actives are rising curves; nearly all actives have a fitted effect of over 50% in size
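A cell-based growth assay was used: compounds that relieve NS1-induced slow growth of budding yeast raise OD600. Assay medium was yeast nitrogen base with ammonium sulphate and -URA supplement, pH 6.0, with 2% galactose.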
Pf growth 96h: P. falciparum growth inhibition at 96 hours; P. falciparum luciferase reporter growth, 96 h; Potency, µM (series often up to 28.7 µM), hits mostly inhibitors; 6.9% of 320,000 active
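Delayed-death screen, second-generation endpoint: infected erythrocytes, 2% hematocrit, 0.05% parasitemia final; 96 hours at 37 C, 5% CO2; luciferase detection reagent; luminescence decrease equals reduced growth.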
SARS PLP yeast: SARS-CoV PLP inhibition in yeast; S. cerevisiae expressing SARS-CoV PLpro, growth rescue; Potency, µM (series often up to 32.9 µM), most hits filed as activators; 0.19% of 330,000 active; calls by dose curve; further: nearly all actives have a fitted effect of over 55% in size
AMA1-RON2 inh: inhibitors of Plasmodium falciparum AMA1-RON2 interaction. AlphaScreen AMA1-biotinylated RON2 peptide binding. Potency, µM (highest dose often 58.2 µM), usual class: inhibitors. 0.2% of 360,000 active. AID 720542; further: nearly all actives have a fitted effect of over 45% in size
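AMA1 (3D7) with his tag at 25 nM final met compounds first, then biotinylated RON2 peptide at 25 nM; detection used donor plus acceptor beads, 10 µg/mL apiece, read by AlphaScreen after 30 min at room temperature.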
HCV inhibitor: blocks hepatitis C virus. Huh7.5.1 HCVcc-Cre infection, luciferase reporter, 44 h. Potency, µM (highest dose often 41.8 µM), most hits filed as inhibitors. 3.4% of 340,000 active. AID 651820
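Reporter virus HCVcc-Cre (~0.5 moi) infects cells exposed to compound; seeding density 1,000 cells/well with 4 h settling beforehand. Luminescence, 15 sec read, taken 44 h post-infection following a 15 min RT substrate incubation.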
A number is an active result; – = inactive; ? = inconclusive; · = not tested or not shown; [ ] = dose if it differs, or a comment. Hits are enriched below; roughly 12% of the tested compounds scored in any of these assays. Unless noted, the call rests on the fitted dose curve; in most records, active means well fitted curve in the direction sought with a large enough effect; inconclusive means small, poorly fitted or top-dose-only effect, or another doubt; inactive means no such curve, though single readings can be large; an effect the other way counts as inactive or inconclusive.

SMILES	Pf growth 48h	NS1 function inh	Pf growth 96h	SARS PLP yeast	AMA1-RON2 inh	HCV inhibitor
COc1ccccc1C(=O)NCCC(=O)NCC(c1ccco1)N1CCCC1 (stereo unspecified)	–	·	12µM	–	–[11.6 µM]	–
COc1cc(O)c(CCO)c2c1C(=O)C[C@@H](C)O2	–	–	1.85µM	–	–	?
CC(C)n1c(SCC(=O)N2CCCC2)nc2c1c(=O)n(C)c(=O)n2C	?	–	–	–	–	–
CC1CCCN(Cc2c(O)ccc3c(=O)c(-c4ccc(Cl)cc4)coc23)C1 (stereo unspecified)	1.04µM	–	–	–	–	–
O=C(NCc1ccccc1)C(c1ccccc1)N(Cc1ccc2c(c1)OCO2)C(=O)Cc1cccs1 (stereo unspecified)	?	–	–	–	–	?
Cc1cc(C(O)c2ncc(-c3ccccc3C)[nH]2)ccc1F (stereo unspecified)	·	·	·	·	–	·
O=C(CN1CCOCC1)NN1CC(=O)N(c2ccc(Cl)cc2)CC1=O	–	–	–	–	–	–
C=CCn1c(SCc2c(C)noc2C)nc2sc3c(c2c1=O)CCCC3	13µM	–	2.1µM	–	–	?
CC(C)(C)S(=O)(=O)N1C[C@@H]2CC/C=C\C/C=C\2[C@H]1CCO	·	·	·	·	–	–
CCN1CCN(CC(=O)N2N=C(c3cccs3)CC2c2ccc(OC)cc2)C(=O)C1=O (stereo unspecified)	–	·	–	–	–	–
CCOC(=O)c1sc(N)c(C(=O)OCC)c1COC(=O)C1CC(=O)N(Cc2ccco2)C1 (stereo unspecified)	?	–	?	–	–	12.6µM
CN1CCN(c2ccc(S(=O)(=O)N3CCOCC3)cc2NC(=O)COc2ccc(C#N)cc2)CC1	·	·	·	·	–	–
CCOc1cc(C(c2c(C)[nH][nH]c2=O)c2c(C)[nH][nH]c2=O)ccc1OS(=O)(=O)c1ccc(C)cc1	15µM	–	·	–	–	–
Cc1cccc(N2CCN(C(=O)c3cc(S(=O)(=O)N4CCOCC4)cn3C)CC2)c1C	?	–	?	–	–	–
CCOC(=O)c1ccc(-c2cc(C)no2)[nH]1	–	–	–	–	–	–
O=C(CSc1ccc(F)cc1)N1CCOCC1	–[0.00184 µM]	–	–	–	–	–
COc1cc(C(=O)Nc2ccc3c(c2)N(C(=O)CN2CCN(C)CC2)c2ccccc2CC3)cc(OC)c1OC	13µM	–	?	–	–	?
Cc1ccc(CNC(=O)c2ccc(S(=O)(=O)N(C)C)cc2)n1C	–	–	–	–	–	–
CN1CCN(Cc2cc(=O)oc3ccc(Cl)cc23)CC1	–	–	13µM	–	–	–
Cc1cccc(-n2ncc3c(NCCc4ccc(S(N)(=O)=O)cc4)ncnc32)c1	·	–	10µM	–	–	–
COc1cccc(/C=C/c2nc(S(=O)(=O)c3ccccc3)c(N(C)C)o2)c1	10µM	–	?	–	–	–
O=C(NCCc1ccccc1Cl)C1CC(=O)N(C2CCCCC2)C1 (stereo unspecified)	–	–	–	–	–	–
COc1ccc(/C(O)=C2/C(=O)C(=O)N(c3ccccn3)C2c2ccc(F)cc2)cc1 (stereo unspecified)	–	–	6.57µM	–	–	–
Cc1ccc2nc(Nc3ccc(C)c(C)c3)c3nncn3c2c1	?	–	–	–	–	22.4µM
CCC(C)(C)NC(=O)CN(C(=O)CCC(=O)Nc1nccs1)c1ccc2c(c1)OCCO2	?	–	–	–	–	–
SMILES	Pf growth 48h	NS1 function inh	Pf growth 96h	SARS PLP yeast	AMA1-RON2 inh	HCV inhibitor
Cc1cc(N2CCCCC2)nc2ccc(NC(=O)c3ccc(Br)o3)cc12	·	–	·	–	–	3.98µM
Cc1ccc(S(=O)(=O)N2CCN(C(=O)COC(=O)C3(C)CC3(Cl)Cl)CC2)c(C)c1 (stereo unspecified)	10µM	·	?	–	–	?
CCCCCCCCCCCNC(=O)c1ccoc1C	?	–	?	–	–	–
CCCc1cc(=O)oc2cc(OCC(=O)NC(Cc3ccc(Cl)cc3)C(=O)O)ccc12 (stereo unspecified)	–	?	–	–	–	0.5µM
CCN(CC)S(=O)(=O)c1ccc(NC(=O)COC(=O)c2ccc(NC(=O)CC#N)cc2)cc1	–	?	–[1.15 µM]	–	–	–
C#CCOCCOCCOCCNc1nc(N2CCN(C(=O)[C@H]([C@@H](C)CC)n3cc(CCCCN)nn3)CC2)nc(N2CCN(C(=O)[C@H](CCCCN)n3cc(CCC(=O)O)nn3)CC2)n1	–	·	–	–	–	–
COc1cc(-c2nc3cnccn3c2Nc2ccccc2)ccc1O	?	–	5.2µM	–	–	–
COc1ccc(C2/C(=C(/O)c3ccc(C)cc3)C(=O)C(=O)N2c2ccccn2)cc1 (stereo unspecified)	–	–	–	–	–	–
CC(C)(C)CC(=O)Nc1cccc2c1CCCC2	·	–	–	–	–	–
COCCCNC(=O)c1cc(Sc2nnc(C)s2)nc2ccccc12	–	–	–	–	–	–
COC(=O)c1cncn1C(C)c1ccccc1 (stereo unspecified)	?	–	2.1µM	–	–	?
CC(Oc1ccccc1)C(=O)Nc1ccc(S(=O)(=O)N2CCOCC2)cc1 (stereo unspecified)	–	–	–[5.75 µM]	–	–	–
CCN(C(=O)CSc1nc(N)cc(=O)[nH]1)c1c(N)n(Cc2ccccc2)c(=O)[nH]c1=O	?	·	–	–	–	–
OC1(c2cccc(C(F)(F)F)c2)CCN(c2ncnc3c2[nH]c2ccccc23)CC1	–	–	–	–	–	?
Cc1nc(-c2ccncc2)nc(NCCNc2ccc(C(F)(F)F)cn2)c1Cl	3.7µM	–	2.3µM	–	–	?
CCN1/C(=C2\C(=O)N(C)C(=S)N2C)C=Cc2cc(C)ccc21	3.7µM	–	–	–	–	–
COc1ccccc1NC(=O)COc1ccc(CO)cc1Cl	–	–	·	–	–	10µM
COCCNC(=O)C(c1ccc(C)cc1)N(C(=O)CCC(=O)Nc1ccccn1)c1ccccc1C (stereo unspecified)	–	–	8.28µM	–	–	–
COC(=O)c1oc2ccccc2c1NC(=O)c1ccccc1O	10.4µM	–	–	–	–	?
CC(C)N1C/C(=C/c2cccnc2)C(=O)/C(=C/c2cccnc2)C1	13µM	–	–	–	–	?
COc1ccc(S(=O)CC(=O)Nc2ccc(Cl)cc2Cl)cc1 (stereo unspecified)	–	–	–	–	–	–
COCCn1c(NC(=S)NC(=O)C23CC4CC(CC(C4)C2)C3)cc(=O)[nH]c1=O	?	–	15µM	–	–	–
Cc1ccc(N(CC(=O)NC(C)C)C(=O)CCC(=O)Nc2ccccn2)cc1	–	–	3.7µM	–	–	–
COc1ccc(OC)c(NC(=O)c2ccc(CN(c3cc(Cl)ccc3C)S(=O)(=O)c3ccccc3)cc2)c1	1.47µM	–	?	–	–	–
COc1ccc2ccccc2c1CN1CCN(C(=O)c2ccccc2)CC1	?	–	–	–	–	?
Cc1ccc(OCCC(=O)Nc2ccc(C)c(S(=O)(=O)N3CCOCC3)c2)cc1	?	·	?	–	–	?
